Source: PubChem
TRHR PAM – allosteric enhancers of human TRH receptor. TRHR cells, fluo-8 calcium fluorescence, EC20 TRH enhancement. enhancement, % at 2 µM. 360,000 tested, 0.66% active. AID 493056; in the data active = enhancement above about 30%
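TRHR-expressing cells loaded with fluo-8 calcium dye were read kinetically (ex 480/em 530) during compound addition, then stimulated with an EC20 of TRH (10 nM final). Enhancement of the Gq-mediated intracellular calcium response was scored.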
D1 antag – blocks dopamine activation of the human D1 receptor; P21728; HEK293 TREx D1 cells, calcium flux, dopamine EC80; stronger effect = lower value; activity change, negative = inhibition, % at 10 µM; 360,000 tested, 3.2% active; AID 504652; in the data active = activity change below about -30%
Target sequence (P21728 whole entry, looked up): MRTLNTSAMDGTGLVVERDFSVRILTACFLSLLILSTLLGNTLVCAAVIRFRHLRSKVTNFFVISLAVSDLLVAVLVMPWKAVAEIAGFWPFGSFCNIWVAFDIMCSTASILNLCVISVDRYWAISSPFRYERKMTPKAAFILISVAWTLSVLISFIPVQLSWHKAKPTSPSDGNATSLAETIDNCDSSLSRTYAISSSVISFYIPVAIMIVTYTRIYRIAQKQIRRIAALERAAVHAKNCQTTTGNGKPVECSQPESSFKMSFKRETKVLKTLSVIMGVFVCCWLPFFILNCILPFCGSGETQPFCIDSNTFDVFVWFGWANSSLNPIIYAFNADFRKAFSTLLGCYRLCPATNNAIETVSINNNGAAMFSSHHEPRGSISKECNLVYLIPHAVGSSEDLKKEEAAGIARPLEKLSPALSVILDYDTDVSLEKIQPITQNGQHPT
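Antagonism measured as reduced calcium response to an EC80 dopamine addition following 180 s compound pre-read; cells were inducible HEK293 Trex D1 plated overnight at 30 C, read kinetically at 1 cycle/sec.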
D1 ag – activates the human D1 dopamine receptor; P21728; HEK293 T-REx D1 cells, calcium flux, agonist mode; activation, % at 2 µM; 360,000 tested, 1% active; AID 504660
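Tetracycline-induced HEK293 TREx D1 cells, force-coupled to calcium signalling, were dye-loaded with a no-wash calcium kit. Compound was pin-added after a 10 s baseline. Fluorescence was read kinetically at 1 cycle/s for 180 s, with calcium rises flagged as agonism.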
TRHR agonist – agonists of human TRH receptor; P34981; TRHR cells, calcium flux fluo-8, FDSS agonist mode; activation, % at 2 µM; 360,000 tested, 0.18% active
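TRHR-expressing cells, plated overnight in medium with 10% serum, were loaded with fluo-8 calcium dye at room temperature. After a 10 s baseline, library compound was pin-added and calcium release was recorded kinetically (ex 480/em 530) as agonist response.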
D1 PAM – potentiators of human D1 dopamine receptor. HEK293 TREx D1 cells, calcium flux, dopamine EC20 potentiation. 360,000 tested, 0.036% active. potentiation, % at 10 µM. AID 504651; in the data active = potentiation above about 30%
Hits are given with their value; - = inactive; . = no result shown. The list is not random: actives were taken first. Their share in the collection is about 4.7%. Rule as the data show it, unless noted: active = activation above about 30%; inactive = the rest.

SMILES	TRHR PAM	D1 antag	D1 ag	TRHR agonist	D1 PAM
Cc1[nH]c2ccccc2c1C(=O)CN1C(=O)C(=O)N(Cc2ccco2)C1=O	-	-	-	-	-
COc1ccc(N2CCN(c3nc4ccc(C)cc4n4nnnc34)CC2)cc1	-	-	-	-	-
Cc1ccn2c(=O)cc(CSc3nnc(NC(=O)c4ccccc4Cl)s3)nc2c1	-	-	-	-	-
FC(F)(F)c1cccc(N2CCN(C(=S)NC3CCCC3)CC2)c1	-	-	-	-	-
COc1ccc(OC)c(CNS(=O)(=O)c2cc(-c3onc(C)c3C)ccc2C)c1	-	-38	-	-	-
O=C(CCn1cnc2onc(-c3ccc(F)cc3)c2c1=O)N1CCN(c2cccc(Cl)c2)CC1	-	-	-	-	-
Cc1cccc(NC(=O)c2ccc(CN3CC(=O)N4CCCCC4C3=O)cc2)c1C (configuration not stated)	45	-	-	-	-
CCOC(=O)C(Cc1c[nH]c2ccccc12)NC(=O)COc1ccc(CC)cc1 (configuration not stated)	-	-	-	-	-
Cn1cc(C(=O)NCN2CCCCC2)c2ccccc21	-	-40	-	-	-
Cc1ccccc1-c1noc(-c2ccc(N3CCN(c4ccccc4)CC3)c([N+](=O)[O-])c2)n1	-	-	-	-	-
Cc1nc(N2CCN(Cc3ccccc3)CC2)nc2c1C(=O)CC(c1ccco1)C2 (configuration not stated)	-	-32.2	-	-	-
Clc1ccc(/C=N/Nc2ccccn2)cc1	-	-31	-	-	-
CCCCCc1ccc(OCCC[n+]2ccccc2)c(CCCCC)c1	-	-	159	-	-
COC(=O)CNC(=O)c1nn(-c2cccc(OC)c2)c(=O)c2ccccc12	-	-40	-	-	-
COc1ccc(C(=O)Nc2nc3n(n2)C(c2ccccc2)C=C(c2ccccc2)N3)cc1 (configuration not stated)	-	-	32	-	-
Cc1ccc(Cn2c(=O)c3cccnc3n(Cc3ccc(C)cc3)c2=O)cc1	-	-30	-	-	-
CCCN(CCC)CC(O)Cn1cc(/C=C/C(=O)c2ccc(Br)cc2)c2ccccc21 (configuration not stated)	-	-	33	-	-
CCOC(=O)c1cc(-c2ccccc2)n(CCCC(=O)Nc2cc(C)ccc2OC)c1C	-	-	-	-	-
CCNC(=S)Nc1cccc([N+](=O)[O-])c1	-	-	-	-	-
O=C(O)c1cccc(N/N=C/C2=C(Cl)c3cc(Cl)ccc3SC2)c1	-	-	-	-	-
COc1ccc(S(=O)(=O)N(CCc2ccccc2)CC(=O)Nc2cc(C)cc(C)c2)cc1OC	-	-36	-	-	-
COc1ccc(CNC(C)CCc2ccccc2)cc1 (configuration not stated)	-	-	-	-	-
Cc1cc(=O)[nH]c(Cc2ccc(OC(C)C)cc2)n1	-	-76	-	-	-
CCC1CCC(N2CCN(c3ccc([N+](=O)[O-])cc3)CC2)CC1 (configuration not stated)	-	-	-	-	-
Cc1cc(C)c2oc(-c3cccc(NC(=O)c4ccc(Br)o4)c3)nc2c1	-	-	-	-	-
SMILES	TRHR PAM	D1 antag	D1 ag	TRHR agonist	D1 PAM
O=C(Nc1ccc(N2CCN(C(=O)c3ccco3)CC2)cc1)c1ccccc1	-	-56	-	-	-
COc1ccc(-n2cc(CN3CCC(OC)CC3)c(-c3cccc(F)c3)n2)cc1	-	-	-	-	-
Cc1cc(NC(=O)CN2C(=O)c3ccccc3S2(=O)=O)no1	30	-	-	-	-
CC(C)(C)c1ccc(C(=O)Nc2onc3c2CCCC3)cc1	-	-	-	-	-
O=C1CC(SC2=NCCS2)C(=O)N1c1ccc(Cl)cc1 (configuration not stated)	-	-	-	-	-
Cc1ccc(N(C)C(=O)c2sc3nc4n(c(=O)c3c2C)CCCC4)cc1C	-	-	-	-	-
O=c1oc2cc(O)ccc2cc1-c1nc2c(s1)CCc1ccccc1-2	-	-	282.5	199.4	-
CCOC(=O)c1ccc(NC(=O)c2ccc(=O)n(Cc3cccc(C)c3)c2)cc1	-	-	-	-	-
COc1ccc2c(c1)c1c(c(=O)n(-c3ccccc3C)c(=O)n1CC(=O)Nc1c(C)cccc1C)n2C	-	-	-	-	-
COc1ccc(NC(=S)N2CCN(Cc3ccccc3)CC2)cc1	33	-	-	-	-
Cc1cc(/C=C2/C(=N)N3C(=NC2=O)SN=C3S(C)(=O)=O)c(C)n1-c1ccccc1F	-	-	-	-	-
Fc1cccc(Cl)c1CSc1nnnn1-c1ccc2c(c1)OCO2	-	-32	-	-	-
COc1ccc(COC(=O)Nc2cc3c(C(F)(F)F)nn(C)c3s2)cc1	30.4	-	-	-	-
O=C(COc1ccccc1-c1nc(-c2ccccc2)no1)Nc1ccccc1[N+](=O)[O-]	40.9	-	-	-	-
CCc1nc2ccccc2n1CC(=O)N1CCN(S(=O)(=O)c2cccc(C(F)(F)F)c2)CC1	-	-	-	-	-
Cc1ccc(NC(=O)N(Cc2nc3ccccc3c(=O)[nH]2)Cc2cccs2)cc1	-	-46	-	-	-
COc1ccc(C(=O)N2CCCC(Nc3ccc(C)c(C)c3)C2)c(OC)n1 (configuration not stated)	-	-	-	-	-
CS(=O)(=O)c1ncc(Cl)c(C(=O)Nc2ccc(N3CCOCC3)cc2)n1	-	-35	-	-	-
S=C(NC1CCCC1)N1CCN(c2ccc(Cl)cc2)CC1	-	-46	-	-	-
NC(=O)Cn1c(=O)n(CCCCCC(=O)NCc2ccccc2Cl)c(=O)c2sccc21	-	-	-	-	-
COc1ccc(C)cc1NC(=O)c1ccc2c(c1)N(Cc1cccc(Cl)c1)C(=O)c1ccccc1S2=O (configuration not stated)	-	-	-	-	-
COc1ccc(C2N3CC4(C)CN2CC(C)(C3)C4O)cc1OC (configuration not stated)	31.0	-	-	-	-
COc1ccccc1Cn1c(=S)[nH]c2cc(C(=O)NC(C)C)ccc2c1=O	-	-	-	-	-
COCCNC(=O)C1CCCN(S(=O)(=O)c2cccc3nsnc23)C1 (configuration not stated)	-	-	-	-	-
COc1cccc(CN(Cc2ccco2)C(c2ccc(F)cc2)c2nnnn2C(C)(C)C)c1 (configuration not stated)	-	-34.0	-	-	-
CC(O)CNc1nc2sc3c(c2c(=O)n1CCc1ccccc1)CCCCC3 (configuration not stated)	-	-	-	-	-
CN(C)CCNc1nc2sc3c(c2c(=O)n1CCc1ccccc1)CCCCC3	-	-35	106	-	-
Cc1c(NS(C)(=O)=O)c(=O)n(-c2ccccc2)n1C	-	-	-	-	-
